For 38 compounds, Potency and activation results are on record in PubChem BioAssay AID624305 (National Center for Advancing Translational Sciences (NCATS), 2012).

Records with an inconclusive call do not appear. A call without a number means that no potency is given here. Values without a mark were called inactive. The source made the active and inactive calls. Calls come from the whole dose curve; as a rule, active = well fitted activation curve with a large enough effect; inconclusive = small, poorly fitted or top-dose-only effect; inactive = no such curve, though single readings can be large or run the other way.
Potency is the fitted concentration of half-maximal effect.

This assay can be described thus: qHTS assay for re-activators of p53 using a Luc reporter: Hit Validation. Note: nearly all actives have a fitted effect of over 75% in size. The following applies: p53-responsive luciferase reporter cells, luminescence, H1299 line expressing heat-sensitive Ala138Val p53; series mostly up to 46.1 µM. In short, it runs like this:
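H1299 (p53-null) cells stably carrying p53-A138V and a BP100-luciferase reporter, 1000 cells/well, treated 24 h at 37 deg C. Compounds at several concentrations, 1:5 dilution; nocodazole control; luminescence read after 10 min with detection reagent.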
On to `CCOC(=O)c1[nH]nc(C(=O)c2ccc(Br)cc2)c1O`, for which the Potency entry is “inactive”.

As to `COc1ccc(/C(C)=N/Nc2nccnc2Cl)cc1`, the Potency is 16400 nM (active).

Take `Cc1ccc(C(=O)CC(Nc2ccc(F)cc2)c2ccccc2)cc1` (stereo not drawn): the Potency result was “inactive”.

`COCCSc1ccccc1C(=O)Nc1cc(C)ccn1`: the Potency result is “inactive”.

Consider `CCOc1ccc(NS(=O)(=O)c2ccc(C(=O)NC3CCN(Cc4ccccc4)CC3)cc2)cc1`, for which the Potency result is “inactive”.

Regarding `COc1ccc(/C=N/Nc2nncc3ccccc23)cc1`, the Potency was 73.1 nM (active).

Turning to `Cc1cc(C)nc(CC(N)=O)n1`, the Potency entry is “inactive”.

Consider `O=C(N/N=C(\c1ccccc1)c1cccnc1)c1cccc(F)c1`, for which the Potency was 16400 nM (active).

Consider `Cc1cccc(NC(=O)c2oc3c(c2C)C(=O)CC(C)(C)C3)n1`, for which the Potency result is “inactive”.

Regarding `COc1cc(N/N=C/c2ccccc2O)ncn1`, the Potency is 25900 nM (active).

`O=S(=O)(CCOc1ccccc1)c1nc2ccccc2[nH]1`: the Potency entry was “inactive”.

`CC(=O)N/C(=C/c1ccc2c(c1)OCO2)C(=O)Nc1ccccc1`: the Potency entry was “inactive”.

As for `C=CCn1c(C)cc(C(=O)CSc2nc3ccccc3o2)c1C`, the Potency is 731 nM (active).

`O=C(CC1CCCCC1)NCc1ccc(Cl)cc1`: the Potency is 11600 nM (active).

Turning to `CCc1ccc2oc(-c3ccc(N)cc3)nc2c1`, the Potency is 92 nM (active).

For `Cc1cccc(-n2nc([N+](=O)[O-])c(=NC3CCN(Cc4ccccc4)CC3)n2O)c1`, the Potency result is “inactive”.

With `COc1ccccc1Oc1c(C)oc2c(CN(C)C)c(O)ccc2c1=O`, the Potency result was “inactive”.

With `C=CCSC1=N/C(=C\c2cc(OCC)c(OC(C)=O)c([N+](=O)[O-])c2)C(=O)S1`, the Potency entry was “inactive”.

For the compound `Cc1nn(-c2ccccc2)c(N2CCCC2)c1/C=N/NC(=O)c1cc(-c2ccccc2)nc2ccccc12`, the Potency result is “inactive”.

Take `C/C(=C\COc1ccc2ccc(=O)oc2c1)CC[C@@H](O)C(C)(C)O`: the Potency result is “inactive”.

As for `O=C(N/N=C/c1ccccc1O)C1CC(=O)N(c2ccc(Cl)cc2)C1` (stereo not drawn), the Potency entry was “inactive”.

Regarding `COCc1[nH]nc2c1C(c1cccc(OC)c1)C(C#N)=C(N)O2` (stereo not drawn), the Potency result was “inactive”.

As for `Cc1nn2cc(-c3ccc(-c4ccccc4)cc3)nc2s1`, the Potency was 184 nM (active).

Turning to `N#C/C(=C/c1cccnc1)c1ccccc1`, the Potency result is “inactive”.

As for `Nc1nonc1-n1nnc(C(=O)N/N=C/c2cc(Br)ccc2O)c1CSC1=NCCS1`, the activation was -26.8% [at 9.22 µM].

Turning to `Cc1ccccc1-c1noc(N)c1C#N`, the Potency entry is “inactive”.

For the compound `CCN(CC(=O)NCc1cccs1)c1ccc(S(=O)(=O)N2CCOCC2)cn1`, the Potency result is “inactive”.

Consider `Cc1cccc(NC(=O)/C=C/c2ccc([N+](=O)[O-])s2)c1`, for which the Potency entry was “inactive”.

In the case of `Cc1cccc(N/C=C/C(=O)c2cccs2)c1C`, the Potency was 65.1 nM (active).

For `Cc1ccc(C)n1-c1cccc(NC(=O)c2ccccc2)c1`, the Potency entry was “inactive”.

For the compound `COc1ccc(C2/C(=C(/O)c3ccc(C)cc3)C(=O)C(=O)N2CCCN2CCOCC2)cc1` (stereo not drawn), the Potency result is “inactive”.

For the compound `O=C(Nc1nc2c(s1)CCCC2)C1COc2ccccc2O1` (stereo not drawn), the Potency was 231 nM (active).

In the case of `Cc1cc(C)c2nc(NNC(=O)c3ccc(S(=O)(=O)N4CCc5ccccc5C4)cc3)sc2c1`, the Potency entry is “inactive”.

For `CCOC(=O)N(Cc1ccccc1)C(C(=O)O)C(C(=O)O)N(Cc1ccccc1)C(=O)OCC` (stereo not drawn), the Potency entry was “inactive”.

Consider `OCc1cc(Br)ccc1OCc1nc2ccccc2s1`, for which the Potency is 2910 nM (active).

In the case of `CCOC(=O)c1c(C)[nH]c(C(=O)OCCOc2ccccc2C)c1C`, the Potency is 1300 nM (active).

With `C1=C(CCNc2ncnc3nc[nH]c23)CCCC1`, the Potency is 1640 nM (active).

Turning to `Cc1ccccc1S(=O)(=O)Nc1nc2ccccc2nc1N1CCc2ccccc2C1`, the Potency entry is “inactive”.
